# Data taken from ChEMBL document CHEMBL3988442, “University of Dundee, Small-Polar-MMV Screening Library” (2021).
# Target: T1, Methionyl-tRNA synthetase, putative (Leishmania donovani (strain BPK282A1)) (UniProt E9BF75)
# T1 sequence (whole entry): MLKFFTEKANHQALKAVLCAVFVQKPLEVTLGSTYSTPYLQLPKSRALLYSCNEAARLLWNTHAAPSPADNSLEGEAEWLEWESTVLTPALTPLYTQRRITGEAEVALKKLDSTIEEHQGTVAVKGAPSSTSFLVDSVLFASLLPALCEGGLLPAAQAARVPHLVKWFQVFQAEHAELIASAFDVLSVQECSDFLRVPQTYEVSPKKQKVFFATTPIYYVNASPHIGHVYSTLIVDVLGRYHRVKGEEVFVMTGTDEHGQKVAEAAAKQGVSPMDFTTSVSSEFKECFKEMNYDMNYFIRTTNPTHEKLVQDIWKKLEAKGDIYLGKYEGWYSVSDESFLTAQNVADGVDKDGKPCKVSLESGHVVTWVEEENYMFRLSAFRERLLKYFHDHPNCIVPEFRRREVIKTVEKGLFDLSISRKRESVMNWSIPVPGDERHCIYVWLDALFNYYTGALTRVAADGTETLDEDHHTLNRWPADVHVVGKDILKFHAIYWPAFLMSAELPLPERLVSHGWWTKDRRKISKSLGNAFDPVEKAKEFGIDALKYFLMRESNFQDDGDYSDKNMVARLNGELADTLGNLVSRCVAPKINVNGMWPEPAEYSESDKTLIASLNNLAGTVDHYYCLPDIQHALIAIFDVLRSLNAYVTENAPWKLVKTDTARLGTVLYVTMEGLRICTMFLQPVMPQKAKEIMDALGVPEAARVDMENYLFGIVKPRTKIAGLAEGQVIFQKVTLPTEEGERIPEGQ
# Assay: Leishmania donovani Methionine tRNA synthetase (LdMetRS):v7. Dose response assay
# Assay type: functional
# Parameters: conc 80 nM, time 150 minutes
compound,measurement,setting,value
COCCN1CCN(c2ccc3ccc(C(=O)NC4CC4)cn23)CC1,PXC50,MAX_EFFECT 43.53741497,< 4
same,PXC50,MAX_EFFECT 48.22429907,< 4
CNc1nc(C)nc(N2CCc3cc(C(=O)NCc4ccc(-c5nccn5C)cc4Cl)ccc32)n1,PXC50,MAX_EFFECT 28.67132867,< 4
same,PXC50,MAX_EFFECT 30.23255814,< 4
CC(C)C[C@H](N)COc1ccccc1-c1ccnn1C,PXC50,MAX_EFFECT 4.572564612,< 4
same,PXC50,MAX_EFFECT 5.733944954,< 4
Cc1sc2nc(-c3cccs3)nc(N(C)CC(=O)NC3CC3)c2c1C,PXC50,MAX_EFFECT 6.361323155,< 4
same,PXC50,MAX_EFFECT 7.808564232,< 4
OCc1ccncc1NCc1cnc(-c2ccccn2)s1,PXC50,MAX_EFFECT 2.34741784,< 4
same,PXC50,MAX_EFFECT 7.222222222,< 4
CC(C)C[C@H](N)C(=O)Nc1cccnc1Oc1ccc(Cl)cc1,PXC50,MAX_EFFECT 2.186878728,< 4
same,PXC50,MAX_EFFECT 7.568807339,< 4
Cc1nc2c(-c3nc(-c4ccccc4N)n[nH]3)cccn2c1C,PXC50,MAX_EFFECT 15.34883721,< 4
same,PXC50,MAX_EFFECT 20.27972028,< 4
CC(C)C[C@H](N)COc1ccccc1-c1ccno1,PXC50,MAX_EFFECT 9.594882729,< 4
same,PXC50,MAX_EFFECT 10.97308489,< 4
O=C1CC[C@@H](COc2cccc(F)c2Oc2ccc(Cl)cc2)N1,PXC50,MAX_EFFECT 7.462686567,< 4
same,PXC50,MAX_EFFECT 9.316770186,< 4
CS(=O)(=O)N1CCN(c2ccc3ccc(C(=O)N4CCCCO4)cn23)CC1,PXC50,"BOTTOM 3.408302262, HILLSLOPE 2.699207266, MAX_EFFECT 56.14035088, TOP 100.0",4.33
same,PXC50,"BOTTOM -1.088314762, HILLSLOPE 0.901802249, MAX_EFFECT 54.6875, TOP 100.0",4.49
Cc1c(-c2cc(C(F)(F)F)nc(N3CCC(N)CC3)n2)cnn1C,PXC50,MAX_EFFECT 7.485604607,< 4
same,PXC50,MAX_EFFECT 8.133971292,< 4
CCNc1cc(-c2ccccn2)nc(Nc2ccc(F)cc2)n1,PXC50,MAX_EFFECT 11.72707889,< 4
same,PXC50,MAX_EFFECT 12.21532091,< 4
Nc1noc2ccc(-c3cnc4ccc(N5CCOCC5)nn34)cc12,PXC50,MAX_EFFECT 12.21374046,< 4
same,PXC50,MAX_EFFECT 20.61403509,< 4
Fc1cccc(OC[C@@H]2CCCN2)c1Oc1ccc(Cl)cc1,PXC50,MAX_EFFECT 8.488612836,< 4
same,PXC50,MAX_EFFECT 13.00639659,< 4
Cc1ccc(-c2ncc(CNc3cnccc3CO)s2)cc1,PXC50,MAX_EFFECT 7.042253521,< 4
same,PXC50,MAX_EFFECT 10.18518519,< 4
CN1CCN(C(=O)CNC(=O)c2ccc3ccc(N4CCN(S(C)(=O)=O)CC4)n3c2)CC1,PXC50,"BOTTOM 0.0904, HILLSLOPE 2.137945772, MAX_EFFECT 50.23923445, TOP 52.555747",4.83
same,PXC50,"BOTTOM 3.391781155, HILLSLOPE 3.900764743, MAX_EFFECT 59.59780622, TOP 59.91227163",4.76
CC(C)NC(=O)c1ccc2ccc(N3CCN(S(C)(=O)=O)CC3)n2c1,PXC50,"BOTTOM 1.200641937, HILLSLOPE 2.342552546, MAX_EFFECT 57.54716981, TOP 55.68048652",4.88
same,PXC50,"BOTTOM 2.289724742, HILLSLOPE 1.802731874, MAX_EFFECT 51.59817352, TOP 52.80479707",4.95
CS(=O)(=O)N1CCN(c2ccc3ccc(C(=O)NC4Cc5ccccc5C4)cn23)CC1,PXC50,"BOTTOM 1.298239116, HILLSLOPE 2.724135748, MAX_EFFECT 51.19617225, TOP 47.98570818",5.08
same,PXC50,"BOTTOM 7.56395186, HILLSLOPE 1.844448201, MAX_EFFECT 55.57586837, TOP 59.35407924",4.75
CS(=O)(=O)N1CCN(c2ccc3ccc(C(=O)NC4CCN(c5ncccn5)CC4)cn23)CC1,PXC50,"BOTTOM 1.498519447, HILLSLOPE 2.25926472, MAX_EFFECT 69.85645933, TOP 69.17206782",4.97
same,PXC50,"BOTTOM 9.613017987, HILLSLOPE 3.179249655, MAX_EFFECT 74.58866545, TOP 74.15419217",4.86
Cc1nc(N2CCc3ccccc3C2)c2c3c(sc2n1)CCC3,PXC50,"BOTTOM 1.539204696, HILLSLOPE 1.85727021, MAX_EFFECT 61.30653266, TOP 67.5568533",4.58
same,PXC50,"BOTTOM -2.995522408, HILLSLOPE 1.216214635, MAX_EFFECT 78.37837838, TOP 108.7860492",4.36
NC(=O)C1CCN(c2cncc(-n3cccn3)n2)CC1,PXC50,MAX_EFFECT 1.936619718,< 4
same,PXC50,MAX_EFFECT 4.750593824,< 4
CS(=O)(=O)N1CCN(c2cnc3ncc(C(=O)NC4CCCC4)cn23)CC1,PXC50,MAX_EFFECT 3.624733475,< 4
same,PXC50,MAX_EFFECT 4.761904762,< 4
Cc1nc(N(C)CC(=O)N2CCCC2)c2c3c(sc2n1)CCCC3,PXC50,MAX_EFFECT 3.703703704,< 4
same,PXC50,MAX_EFFECT 3.733333333,< 4
Cc1sc2nc(CN3CCOCC3)nc(NC(C)(C)CCO)c2c1C,PXC50,MAX_EFFECT 4.371584699,< 4
same,PXC50,MAX_EFFECT 8.021390374,< 4
O=C(NCC1CCCCC1)c1cc(=O)c2cc(F)cc(O)c2o1,PXC50,MAX_EFFECT 5.56621881,< 4
same,PXC50,MAX_EFFECT 11.64274322,< 4
Cc1nc(N2CCN(CCO)CC2)c2c(-c3ccccc3)csc2n1,PXC50,MAX_EFFECT 6.12244898,< 4
same,PXC50,MAX_EFFECT 9.848484848,< 4
Cc1nc(NCc2cccnc2)c2c3c(sc2n1)CCC3,PXC50,MAX_EFFECT 6.361323155,< 4
same,PXC50,MAX_EFFECT 13.85390428,< 4
CCc1nc(NCCO)c2cc(CC)sc2n1,PXC50,MAX_EFFECT 6.532663317,< 4
same,PXC50,MAX_EFFECT 10.07371007,< 4
Cn1cc(CN2CCC(F)(F)C3(CCN(c4ccccn4)C3)C2)cn1 (stereo not given),PXC50,MAX_EFFECT 6.802721088,< 4
same,PXC50,MAX_EFFECT 8.971962617,< 4
Cc1nc(NCCS(N)(=O)=O)c2c(-c3ccccc3)csc2n1,PXC50,MAX_EFFECT 6.870229008,< 4
same,PXC50,MAX_EFFECT 12.34256927,< 4
